Experimental data from ChEMBL document CHEMBL4513216, “Probing the Open Global Health Chemical Diversity Library for Multistage-Active Starting Points for Next-Generation Antimalarials” (ACS Infect Dis, 2020).
The whole screen tested about 69,000 compounds, of which about 8,600 (12%) showed an effect of 50% or more. What follows is part of a selection rich in strong results, with near analogues and random picks from the rest.

test system: Plasmodium berghei; assay: Screen against P. berghei liver stage (PbLuc), transformed with Luciferase, at 10uM; assay type: functional, HepG2; details: tested at 10 uM

Row | SMILES | INHIBITION [%]
1 | CN(C(=O)c1ccccc1Cl)C1CCN(c2ccccn2)CC1 | 28.6
2 | Cc1sc(C(=O)N(C)S(C)(=O)=O)cc1-c1ccc(F)cc1 | 13.3
3 | CN(Cc1ccncc1)C1COC2(CCN(Cc3ccsc3)CC2)C1 (stereo not given) | 49.7
4 | Cc1cc(=O)n2nc(CNc3cc(Cl)ccc3C)nc2[nH]1 | 39.2
5 | COc1cccc(S(=O)(=O)CCN2CCCC2c2ccc[nH]2)c1 (stereo not given) | 32.3
6 | CN1CCCN(S(=O)(=O)c2cccc(C(=O)N3CCCCCC3)c2)CC1 | 36
7 | CCCc1cc(C(=O)N[C@@H](CO)[C@@H](O)c2ccccc2)n(C)n1 | 20.3
8 | Cc1ccoc1C1=NNC(=CN2CCOC(Cn3cccn3)C2)O1 (stereo not given) | -50.5
9 | COCc1nc(C(=O)N2CCCC(n3nc(C)nc3C)C2)cs1 (stereo not given) | 26.4
10 | CCOC(=O)N(C)C1CCN(Cc2cnc3ccccn23)CC1 | 8.12
11 | Cn1c(C2CCCN2C(=O)c2cn(CCN)nn2)nc2ccccc21 (stereo not given) | 28
12 | CC(=O)N1CCN(Cc2ccc(F)cc2)CC2(CC(=O)N(C)C2)C1 (stereo not given) | -6.05
13 | CS(=O)(=O)N1CCCC1Cn1cccn1 (stereo not given) | 20.8
14 | Cc1cc(-c2ccnn2C)nc(C2CCCN(S(C)(=O)=O)C2)n1 (stereo not given) | 16.99
15 | CCc1nnc(CN2CCC3(CC2)Nc2ccccc2NC3=O)o1 | 18.2
16 | O=S(=O)(c1cccs1)N1CC[C@H]2[C@H]1CCN2CC1CC1 | 2.58
17 | CS(=O)(=O)c1nnc(NC(=O)CCc2cc(F)ccc2F)[nH]1 | 43.7
18 | Cc1ccc(C(=O)NC2CCCN(C)C2)c(=O)[nH]1 (stereo not given) | 8.51
19 | CC(C(=O)N1CCc2ccccc2C1)N(C)Cc1cscn1 (stereo not given) | 32.9
20 | COc1cccc(C(C)Nc2ncnc3c2NC(=O)CN3)c1 (stereo not given) | 45.8
21 | Cc1ncsc1C(=O)NCCn1nc(C2CCNC2)c2cccnc21 (stereo not given) | 38.7
22 | COc1ccccc1CCN[C@@H]1c2ccccc2C2(CCNCC2)[C@H]1O | 88

Row | SMILES | INHIBITION [%]
23 | CNS(=O)(=O)CC(=O)N1CC2(CCCC2)c2c(F)cccc21 | -17.2
24 | CCN1CCN(Cc2c(-c3ccco3)[nH]c3ncccc23)CC1 | 29.3
25 | CCN(CC)c1ncccc1CNCc1ccc(-c2ccn[nH]2)s1 | 27.6
26 | Cc1ccc(C(=O)N(CC(=O)O)CC(C)C)cc1F | 39.7
27 | N#Cc1nccnc1N1CCC(OCCCc2ccccc2)C1 (stereo not given) | 72.3
28 | COc1cc(COCC2CCN(Cc3cccnc3)CC2)cc(OC)c1 | 5.11
29 | Cc1noc(C)c1CN(C)C(=O)NC(C)Cc1ccco1 (stereo not given) | 53.3
30 | COc1ccc(C(NCc2ccc(C#N)cc2)C2CC2)cc1 (stereo not given) | -22.3
31 | CCCn1cc(S(=O)(=O)N[C@H]2CN(CCO)C[C@@H]2C2CC2)cn1 | 92.1
32 | Cc1cccc(-c2noc(CN3CCCCC3Cn3cncn3)n2)c1 (stereo not given) | 9.14
33 | CS(=O)(=O)NCCC1CCCCN1C(=O)NCCc1ccccc1 (stereo not given) | 28.3
34 | COCCCNCc1cc(O)c2cc(C)cc(C)c2n1 | 51.2
35 | CCC1(CC)C(=O)NC(=O)N/C1=N/c1cccc(OC)c1 | 58.2
36 | COc1cccc(CNCc2c(C)nc3sc(C)cn23)c1OC | 66.4
37 | Cc1ccccc1CN1CCN(C(=O)c2cnc(C3CC3)[nH]c2=O)CC1 | 27.5
38 | NC(=O)CN1CCN(CC2CC2)c2ccccc21 | 58.7
39 | O=C1[C@@H]2C[C@H](O)CCN2C(=O)CN1CCSc1ccccn1 | -19.41
40 | O=C1CC[C@H]2CN(Cc3ccc(Cl)s3)CC[C@H]2N1CCc1c[nH]cn1 | 78.5
41 | Cc1cnn(CC2CCCN2Cc2coc(-c3ccc(F)cc3)n2)c1 (stereo not given) | 69.7
42 | CC1(CO)COC(Cc2ccc(Cl)cc2)=N1 (stereo not given) | 0.29
43 | Cc1csc(CN2CC[C@H]3C[C@H](c4noc(C)n4)O[C@@H]3C2)n1 | 42.5
44 | Cc1nc(CCCNC(=O)[C@H]2CNC[C@@H](C(=O)N3CCCC3)C2)sc1C | 6.72

Row | SMILES | INHIBITION [%]
45 | COc1ccc2c(ccn2CCC(=O)Nc2n[nH]c(CC(C)C)n2)c1 | 46.7
46 | Cc1nn(C)c(C)c1-c1ccc(=O)n(C(C)C(=O)NCc2ccco2)n1 (stereo not given) | 15.7
47 | CC(C)N(CCNC(=O)c1[nH]nc2ccc(I)cc12)C(C)C | 58.2
48 | CN1CCC(N(C)C(=O)Nc2ccc(Cl)cc2)CC1 | -5.64
49 | c1cncc(C2=NOC3(CCN(Cc4c[nH]c5ccccc45)CC3)C2)c1 | 44.1
50 | CC(C)N1CCc2[nH]nc(C(=O)N3CCOCC3)c2C1 | -1.12
51 | CCc1ccc2c(C3CN(S(C)(=O)=O)C3)ncn2c1 | 40.8
52 | Fc1ccc(-c2nnc(CN3CCCC3Cn3cccn3)o2)cc1 (stereo not given) | 11.6
53 | Cc1cnc(C(=O)N(CCN(C)C)Cc2ccc(Cl)cc2)cn1 | 12.2
54 | CN1CCC(c2cncc(C(=O)NCc3ccc(F)cc3)n2)CC1 | -3.02
55 | Cc1cnn(CCNCc2cc(-c3ccccc3)no2)c1 | 20.4
56 | COc1cc(N2CCC3(CC2)CN(S(C)(=O)=O)c2ccccc23)ncn1 | 46.4
57 | CCc1nc(CN2CCCC(N(C)CCn3cccn3)C2)no1 (stereo not given) | 33.7
58 | OC(COc1ccccc1)CN1CCc2c(ncn2C2CC2)C1 (stereo not given) | 5.97
59 | CC(C)Nc1nc(-c2ccccc2)nc2c1CCN(C(=O)CC#N)CC2 | 72
60 | CC(=O)N[C@@H]1CN(C(=O)c2cnc3ccccc3c2)C[C@H]1O | 22
61 | COCCC1(C(=O)O)CCCN(C(=O)c2cc(C)oc2C)C1 (stereo not given) | 69.9
62 | CCc1cc(CNC(=O)N2CCC(Cc3cnn(C)c3)C2)on1 (stereo not given) | 3.1
63 | Cc1nn(CC(=O)NCCc2ccncc2)c(=O)n1Cc1ccccc1 | -45
64 | Cc1cc(C)n(CC(=O)N2CCC(Nc3cccnn3)CC2)n1 | -7.95
65 | c1ccc(CN2CCCC(Cn3cncn3)C2)nc1 (stereo not given) | 24
66 | Cc1ccc(C(=O)NCc2cc(F)ccc2N2CCCN(C)CC2)o1 | 42.1

Row | SMILES | INHIBITION [%]
67 | CC(C)N(CCNC(=O)c1ccc(S(=O)(=O)NC2CC2)cc1)C(C)C | 19.2
68 | Cc1nc(C)n(CC2CN(CC(=O)Nc3cccnc3)CCO2)n1 (stereo not given) | -13.2
69 | CN(C)C(=O)c1cccc(NC(=O)c2cnn(C)c2)c1 | 52.4
70 | O=C(NCc1cnc2n1CCN(Cc1nccs1)C2)c1ccno1 | 23.1
71 | CSc1ccccc1CN1CCCn2nc(CNC(=O)N(C)C)cc2C1 | -19.4
72 | Cc1nc(N2C[C@@H](CN3CCCN(C)CC3)[C@@H](CO)C2)c2sccc2n1 | 26.6
73 | Cc1noc(C[C@@H]2COC[C@H]3CN(C(=O)C4=CCCC4)C[C@@H]23)n1 | 34.9
74 | Cc1ccc2c(c1)C(=O)NCC1(CCN(C(=O)c3sccc3C)CC1)O2 | 41.2
75 | CCN(CC1CC1)C(=O)NCc1nnc2n1CCC2 | 45.3
76 | CCc1ncc2c(n1)CN(Cc1ncc(C(C)(C)C)o1)CC2 | 20
77 | Fc1ccccc1CN1C[C@@H]2CN(Cc3cccnc3)CCO[C@@H]2C1 | 27.5
78 | COc1ccc(-c2csc3c2c(N)nc(=O)n3CC(N)=O)cc1 | 58.2
79 | O[C@H]1CCN(Cc2ccoc2)[C@H]1Cc1cccnc1 | 41.4
80 | COCC(=O)NC(C)c1sc(-c2ccccc2F)nc1C (stereo not given) | 84.2
81 | COC(=O)CC(NC(=O)c1cccc(N2CCCC2=O)c1)c1cccs1 (stereo not given) | 62.8
82 | O=C(O)CCc1cc2n(n1)CCCN(C(=O)c1cc3ccccc3s1)C2 | 67.9
83 | CCCc1nc(N(C)Cc2cnc(NC)nc2)c2cnn(C)c2n1 | 58.7
84 | COc1ccccc1CC(=O)NC(CC(=O)O)c1ccc(F)cc1 (stereo not given) | 32.3
85 | CC(=O)N1CCC(c2nn(C)c(=O)n2-c2ccccc2)CC1 | 35.2
86 | CO[C@H]1CCN(Cc2ccoc2)C[C@@H]1Cc1ccccc1 | 41.4
87 | CC(C)CN1CCNC(=O)C12CCN(C(=O)c1ccccn1)CC2 | 50.7
88 | Cc1ccc(C(CC(=O)O)NC(=O)CCc2cccs2)cc1 (stereo not given) | 31

Row | SMILES | INHIBITION [%]
89 | O=C(N[C@H]1COC[C@@H]1N1CCCC1)c1csc(-c2cccs2)n1 | 34.2
90 | COCc1cc(N(C)Cc2cc(C(C)(C)C)n[nH]2)ncn1 | -30.5
91 | COC1CCCOC12CCN(C(=O)NCCc1cccs1)CC2 (stereo not given) | -142
92 | Oc1cc(C2CCCCN2C2CCCC2)nc(-c2cccnc2)n1 (stereo not given) | 15.5
93 | CC(C)Cc1nc(OCC(N)=O)c(C#N)c2c1CCCC2 | 51
94 | COc1ccc(F)c(NCc2ccc(C(=O)N(C)C)[nH]2)c1 | -22.6
95 | O=C1CC[C@@H]2[C@@H](CCN2S(=O)(=O)C2CC2)N1CC1CC1 | 49.4
96 | O=C1CCOC[C@]2(CN(Cc3ccccc3)C[C@H]2c2ccccc2F)N1 | 23.9
97 | COc1ccc2c(c1)CN(C)C(=O)CCN2CC(O)C(C)(C)C (stereo not given) | 17.7
98 | O=C(c1cc(C2CC2)no1)N1C[C@@H]2CC[C@H]1CN(Cc1ccccn1)C2 | 5.87
99 | COc1coc(CN2CCCC(CCc3ccccc3F)C2)cc1=O (stereo not given) | 60.4
100 | O=C(c1cccc(-c2ncc[nH]2)c1)N1CCC(N2CCCC(O)C2)CC1 (stereo not given) | 57.2
101 | Cc1[nH]c2ccccc2c1-c1ccnc(N[C@H](CO)CC(C)C)n1 | 56
102 | Cn1ccc(C(=O)N2CCCC2c2cc(CCO)[nH]n2)n1 (stereo not given) | 28.69
103 | O=C(Cc1ccc2c(c1)OCO2)N1CCN(c2ccncc2)CC1 | 49
104 | CCCC1(CO)CCCN(Cc2nccs2)C1 (stereo not given) | 81.6
105 | CN1CCCC(CNS(=O)(=O)N2CCc3ccccc3C2)C1 (stereo not given) | 57.8
106 | COc1ccc(OC)c(C(C)NS(=O)(=O)c2cnn(C)c2)c1 (stereo not given) | 11.2
107 | O=C(c1ccncc1)N1CCCC(c2ncncc2-c2ccncc2)C1 (stereo not given) | 12.3
108 | CC(CC(=O)Nc1ncn(CC(=O)NCc2ccccc2)n1)C1CC1 (stereo not given) | 38.8
109 | CC(=O)NCC(=O)Nc1cc(C)n(-c2ccc(Cl)cc2Cl)n1 | 50
110 | CCC(C(=O)NCC1=CCN(C)CC1)c1ccccc1 (stereo not given) | 8.7
